Assay [1] in a line: qHTS assay to identify small molecule agonists of the vitamin D receptor (VDR) signaling pathway - cell viability counter screen (AID 743224). Also: nearly all actives have a fitted effect of over 50% in size. Also: potency is read from the fitted curve at half-maximal effect. An outline of the steps:
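Compounds were pin-transferred onto VDR-bla cells plated 4 h earlier; following 16 h incubation at 37C, cell viability was quantified by CellTiter-Glo luminescence after 30 min at room temperature.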

Assay [2] in a line: qHTS assay to identify small molecule agonists of the NFkB signaling pathway - cell viability counter screen (AID 1159515; calls by dose curve; also: nearly all actives have a fitted effect of over 55% in size; also: potency is read from the fitted curve at half-maximal effect). An outline of the steps:
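Parallel cytotoxicity counter screen in ME-180 cells carrying an NFkB-response-element beta-lactamase reporter, 2,000 cells/well. Compound exposure lasted 5 hr at 37 C, 5% CO2. Cell viability was quantified by CellTiter-Glo luminescence.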

A short description of assay [3]: qHTS assay to identify small molecule agonists of the endoplasmic reticulum stress response signaling pathway - cell viability counter screen (AID 1159517; calls by dose curve; also: nearly all actives have a fitted effect of over 50% in size; also: potency is read from the fitted curve at half-maximal effect). An outline of the steps: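 After overnight attachment, ESRE-bla HeLa cells were treated with Tox21 library compounds for 5 hr. CellTiter-Glo luminescence, read 30 min post-addition at room temperature, reported viability.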

In assay [4] the target is Nuclear receptor ROR-gamma (Homo sapiens) (UniProt P51449). Put plainly: qHTS assay to identify small molecule antagonists of the retinoid-related orphan receptor gamma (ROR-gamma) signaling pathway (AID 1159521; also: nearly all actives have a fitted effect of over 50% in size; also: potency is read from the fitted curve at half-maximal effect). An outline of the steps: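 Test compounds were applied to Tet-on RORγ CHO cells 2 h ahead of doxycycline hyclate (1 uM final). Luciferase reporter activity was quantified by luminescence after 16 h at 37 C and 5% CO2.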

Assay [5] is described as follows: qHTS assay to identify small molecule agonists of the AP-1 signaling pathway - cell viability counter screen (AID 1159525; calls by dose curve; also: nearly all actives have a fitted effect of over 55% in size; also: potency is read from the fitted curve at half-maximal effect). An outline of the steps:
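Intracellular ATP by Cell Titer Glo luminescence (30 min, RT) in the same ME-180 AP-1-bla wells after the 5 h compound exposure at 37 °C. Normalised to tetra n-octyl ammonium bromide and DMSO controls.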

Assay [6] in a line: qHTS assay to identify small molecule agonists of the AP-1 signaling pathway (AID 1159526; calls by dose curve).
Assay [7] can be described thus: qHTS assay to identify small molecule antagonists of the retinoid acid receptor (RAR) signaling pathway - cell viability counter screen (AID 1159551). Also: nearly all actives have a fitted effect of over 35% in size. Summed up: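 ATP-based viability, C3RL4 cells, 6 h at 37 C with 1 uM final retinol co-added after compound; luminescence read 30 min post CellTiter-Glo, RT.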
Assay [8] can be described thus: qHTS assay to identify small molecule antagonists of the retinoic acid receptor (RAR) signaling pathway (AID 1159552; also: nearly all actives have a fitted effect of over 50% in size). Summed up:
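Test chemicals and DMSO controls were pin-transferred onto C3RL4 cells a day after seeding; retinol (1 uM final) followed at once. Luminescent reporter output was quantified after 6 hr of co-incubation and 30 min with detection reagent.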

A short description of assay [9]: qHTS assay to identify small molecule agonists of the retinoic acid receptor (RAR) signaling pathway (AID 1159553). Also: potency is read from the fitted curve at half-maximal effect. An outline of the steps: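 Quantitative high-throughput format: the Tox21 10K library was tested on C3RL4 RARE-luciferase cells for 6 hr at 37 C and 5% CO2, with luminescence measured after a 30 min room-temperature reagent step.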
In assay [10] the target is Retinoic acid receptor RXR-alpha (Homo sapiens) (UniProt P19793). Put plainly: qHTS assay to identify small molecule agonists of the RXR signaling pathway (AID 1159527; calls by dose curve; also: nearly all actives have a fitted effect of over 35% in size). Summed up: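 Using 9-cis retinoic acid as the reference agonist, chemicals were tested in HEK 293T cells […] for 16 hr; substrate loading lasted 2 hr at room temperature.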
Chain of Retinoic acid receptor RXR-alpha (Homo sapiens) (P19793 whole entry, looked up): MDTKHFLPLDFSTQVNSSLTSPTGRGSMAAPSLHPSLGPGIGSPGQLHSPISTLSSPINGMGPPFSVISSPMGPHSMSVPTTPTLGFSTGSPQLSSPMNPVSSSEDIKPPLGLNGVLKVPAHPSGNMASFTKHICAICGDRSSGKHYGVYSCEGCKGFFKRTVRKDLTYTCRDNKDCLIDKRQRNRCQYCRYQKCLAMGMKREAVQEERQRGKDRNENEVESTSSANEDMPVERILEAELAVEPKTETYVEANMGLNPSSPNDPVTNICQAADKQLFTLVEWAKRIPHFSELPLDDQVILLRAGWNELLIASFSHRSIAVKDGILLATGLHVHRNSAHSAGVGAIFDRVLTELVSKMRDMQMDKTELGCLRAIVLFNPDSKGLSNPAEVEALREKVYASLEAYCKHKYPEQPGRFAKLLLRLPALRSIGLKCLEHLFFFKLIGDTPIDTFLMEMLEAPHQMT

Assay [11] in a line: qHTS assay to identify small molecule antagonists of the vitamin D receptor (VDR) signaling pathway - cell viability counter screen (AID 743225). Also: nearly all actives have a fitted effect of over 50% in size. Also: potency is read from the fitted curve at half-maximal effect. An outline of the steps: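 Compounds were pinned onto VDR-bla HEK 293T cells together with 1-alpha,25-dihydroxyvitamin D3 at 3 nM final. After 16 h at 37C and 5% CO2 plus the reporter readout, cell viability was measured by CellTiter-Glo luminescence (30 min, room temperature).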

The nature of assay [12]: qHTS assay to identify small molecule agonists of the RXR signaling pathway - cell viability counter screen (AID 1159529). Also: nearly all actives have a fitted effect of over 50% in size. Also: potency is read from the fitted curve at half-maximal effect. Summed up:
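Compounds dissolved in DMSO were pinned onto HEK 293T cells carrying a beta-lactamase reporter under RXR-alpha control and incubated 16 hr. Cytotoxicity was then quantified by CellTiter-Glo luminescence.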

Assay [13] is described as follows: qHTS assay to identify small molecule antagonists of the retinoid-related orphan receptor gamma (ROR-gamma) signaling pathway - cell viability counter screen (AID 1159520). Also: nearly all actives have a fitted effect of over 50% in size. Also: potency is read from the fitted curve at half-maximal effect. An outline of the steps: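 Cytotoxicity was read from cellular ATP (CellTiter-Glo luminescence) after 16 hr at 37 C with 1 uM doxycycline induction. The inducer was added 2 hr after compound transfer to Tet-on ROR gamma CHO cells.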

The nature of assay [14]: qHTS assay to identify small molecule antagonists of the estrogen related receptor (ERR) signaling pathway - cell viability counter screen (AID 1224818).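 Also: series mostly up to about 46 µM; viability measured after 17.5 h of compound exposure.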 An outline of the steps:
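Quantitative high-throughput viability counter screen in ERR cells. Compounds (DMSO) incubated 17.5 h at 37 C; read-out was CellTiter-Fluor fluorescence.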

Assay [15] is described as follows: qHTS assay to identify small molecule agonists of the estrogen related receptor (ERR) signaling pathway (AID 1224820). An outline of the steps: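 Luminescence readout (One-Glo, 30 min RT) from NTP-supplied ERR cell line exposed to compounds for 18 h at 37 C. Cells seeded 2,000 per well and pre-incubated 6 h before pin-tool compound transfer.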
In assay [16] the test system is estrogen-related receptor alpha (ERRalpha) with PGC-1alpha coactivator, human. Description: qHTS assay to identify small molecule antagonists of the estrogen related receptor signaling pathway with the pleiotropic PPARgamma coactivator (PGC) (AID 1224821; calls by dose curve). Summed up:
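PGC/ERR reporter cells; 6 h pre-incubation 37 C/5% CO2; pin-tool compound in DMSO, 18 h 37 C; One-Glo added, 30 min RT; luminescence read. qHTS antagonist mode.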

Assay [17] in a line: qHTS assay to identify small molecule agonists of the estrogen related receptor signaling pathway with the pleiotropic PPARgamma coactivator (PGC) (AID 1224823). An outline of the steps: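 Luminescence readout (One-Glo, 30 min RT) from PGC/ERR cell line treated 18 h at 37 C with pin-tool-delivered DMSO compound solutions; cells plated 6 h before dosing. Quantitative HTS format.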

Each structure is given as a SMILES string. Records with an inconclusive call do not appear. Activity calls are given as the source filed them. Unless noted, calls follow the shape of the dose curve; as a rule, active = well fitted curve in the direction sought with a large enough effect in the repeat runs; inconclusive = weak or mixed curves; inactive = no such curve, though single readings can be large; an effect the other way counts as inactive or inconclusive.

For the compound `COc1c(C)c2c(c(O)c1C/C=C(\C)CCC(=O)O)C(=O)OC2`, the Potency result in [1], in assay [2], in [5], in [6], in assay [7] and in [8] was “inactive” in each case. Besides, the Potency result in assay [9] is “inactive”. Also, the figures for the Potency in assay [3] and in assay [4] were 16.9 µM (active) and 0.133 µM (active), respectively.

As for `NNc1nc(-c2ccccc2)cs1`, the Potency result in [2], in [3], in [4], in [5], in assay [10] and in [7] was “inactive” in each case. For the same compound, the Potency result in [8] is “inactive”. In assay [9], the Potency is 70.5 µM (active).

For `C[C@@H]1C[C@H]2[C@@H]3CCC4=CC(=O)C=C[C@]4(C)[C@@]3(Cl)[C@@H](O)C[C@]2(C)[C@@]1(OC(=O)c1ccco1)C(=O)CCl`, the Potency entry in [2], in assay [3], in assay [5], in assay [6] and in [7] was “inactive” each time. In addition, the Potency in [4] is 11.9 µM (active).

Consider `CN(C)[C@@H]1C(=O)C(C(N)=O)=C(O)[C@@]2(O)C(=O)C3=C(O)c4c(O)cccc4C[C@H]3C[C@@H]12`, for which the Potency entry in [1], in assay [11], in [2], in [3], in assay [5] and in assay [6] was “inactive” in each case. Moreover, the Potency entry in assay [10], in assay [12], in assay [7], in assay [8] and in assay [9] was “inactive” throughout. Also, the Potency in assay [4] was 13.3 µM (active).

Turning to `O=c1[nH]sc2cc(Cl)ccc12`, the Potency in [1] is 29.8 µM (active); in assay [13], 26.6 µM (active); in [12], 26.8 µM (active). Further, the Potency result in assay [2], in [3], in [7] and in assay [8] was “inactive” each time.

Consider `CCN(CC)CCCC(C)Nc1c2ccc(Cl)cc2nc2ccc(OC)cc12` (stereo not given), for which the Potency in [11] was 23.9 µM (active); in assay [16], 16.8 µM (active). Besides, the Potency entry in assay [2], in assay [3], in [13], in assay [5], in assay [7] and in assay [14] was “inactive” in each case. The compound was called inactive in assay [15] and in [17].

Turning to `Fc1ccc([C@@H]2CCNC[C@H]2COc2ccc3c(c2)OCO3)cc1`, the Potency result in assay [2], in assay [3], in [13], in assay [5], in [12] and in [7] was “inactive” each time. Besides, in assay [9], the Potency result was “inactive”.

Regarding `CSc1cnc(C)cn1`, the Potency entry in assay [1], in [11], in assay [2], in [13], in [4] and in [5] was “inactive” in each case. Also, the Potency result in [6], in assay [12], in [7], in assay [8] and in [9] was “inactive” each time.

`CCCCCCCCOc1ccccc1C(=O)Nc1ccc(C(=O)OCC[N+](C)(CC)CC)cc1`: the Potency result in assay [1], in assay [3], in assay [4] and in assay [9] was “inactive” each time. The figures for the Potency in assay [2], in assay [5] and in [12] were 12 µM (active), 26.8 µM (active) and 10.7 µM (active), respectively.

Regarding `C=C(C)C(=O)OCC(O)COc1ccc(C(C)(C)c2ccc(OCC(O)COC(=O)C(=C)C)cc2)cc1` (stereo not given), the Potency in assay [1] is 12.3 µM (active); in [11] it was 19.5 µM (active); in [4], 24.3 µM (active). The Potency result in assay [2], in assay [3], in assay [5], in assay [7] and in [8] was “inactive” in each case.

Source of the values: PubChem BioAssay (Tox21).
